Assay results: publication PMC12214610

Each substance was assayed against Heat shock cognate 71 kDa protein (UniProt P11142).
Heat shock cognate 71 kDa protein, sequence (P11142 whole entry): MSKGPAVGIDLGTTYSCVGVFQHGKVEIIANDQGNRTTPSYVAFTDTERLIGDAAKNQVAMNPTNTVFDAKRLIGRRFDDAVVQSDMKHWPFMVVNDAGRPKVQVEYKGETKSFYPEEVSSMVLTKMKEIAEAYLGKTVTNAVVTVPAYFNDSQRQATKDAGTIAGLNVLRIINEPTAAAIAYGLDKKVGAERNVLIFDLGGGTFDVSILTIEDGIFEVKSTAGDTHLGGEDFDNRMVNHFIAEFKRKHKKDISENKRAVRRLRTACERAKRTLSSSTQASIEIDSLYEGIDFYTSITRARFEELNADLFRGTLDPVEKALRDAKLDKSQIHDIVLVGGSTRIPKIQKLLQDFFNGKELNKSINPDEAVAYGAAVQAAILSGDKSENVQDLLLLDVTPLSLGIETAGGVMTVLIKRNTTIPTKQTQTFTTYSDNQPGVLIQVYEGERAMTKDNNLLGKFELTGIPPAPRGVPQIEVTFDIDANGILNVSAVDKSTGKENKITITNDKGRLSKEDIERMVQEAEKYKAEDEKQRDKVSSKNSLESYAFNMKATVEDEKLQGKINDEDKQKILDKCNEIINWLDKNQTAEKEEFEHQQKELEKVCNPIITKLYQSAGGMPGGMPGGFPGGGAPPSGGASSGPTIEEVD

Glyceraldehyde-3-phosphate dehydrogenase, P04406, sequence (P04406 whole entry): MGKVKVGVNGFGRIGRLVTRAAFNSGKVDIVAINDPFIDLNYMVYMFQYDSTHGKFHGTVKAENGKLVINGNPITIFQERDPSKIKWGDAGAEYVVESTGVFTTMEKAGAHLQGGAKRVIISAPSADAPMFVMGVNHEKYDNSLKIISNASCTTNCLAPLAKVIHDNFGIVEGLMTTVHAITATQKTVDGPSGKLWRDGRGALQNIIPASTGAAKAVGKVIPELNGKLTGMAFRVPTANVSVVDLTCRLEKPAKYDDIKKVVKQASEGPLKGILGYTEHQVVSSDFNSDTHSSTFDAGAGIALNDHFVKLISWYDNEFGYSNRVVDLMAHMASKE

Listed as a hit, yes:
Heat shock 70 kDa protein 4L, O95757
Thioredoxin, P10599
Glyceraldehyde-3-phosphate dehydrogenase, P04406
